Reference: PubChem BioAssay AID686978 (National Center for Advancing Translational Sciences (NCATS), 2013)
In all, about 420,000 compounds went through this assay and about 64,000 (15%) were called active. Roughly 27% stayed inconclusive and do not appear here. The list is a sample of the results. Unmarked numbers belong to inactive results. Calls follow the shape of the dose curve; as a rule, active = well fitted inhibition curve with a large enough effect; inconclusive = small, poorly fitted or top-dose-only effect; inactive = flat fitted curve, though single readings scatter.

test: qHTS for Inhibitors of human tyrosyl-DNA phosphodiesterase 1 (TDP1): qHTS in cells in absence of CPT; conditions: DT40 Tdp1-/- hTDP1 cells, no CPT, ATP luminescence, 48 h; activity change, negative = growth inhibition: at 46.2 µM (top of the series); also: nearly all actives have a fitted effect of over 55% in size
Method in brief: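 Compound effects on proliferation are scored in DT40 Tdp1-/-;hTDP1 cells in the absence of CPT. ATP levels (CellTiter-Glo luminescence) are recorded after a ≥48 hr, 37 °C incubation.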
% is scaled to controls: 0 for no effect and ±100 for the full control effect; potency is read from the fitted curve at half-maximal effect.

Row | SMILES | activity change, negative = growth inhibition | Potency
1 | O=C(Nc1cccc2cccnc12)c1cccc2c(Br)cccc12 | -20.3% | 
2 | CC(=O)N1N=C(c2ccccc2)OC1c1cccnc1 (stereo not drawn) | -18.3% | 
3 | Cc1noc(C)c1C(=O)N(CC(=O)NC1CCCC1)Cc1ccccc1F | -4.62% | 
4 | COc1cc(C(CC(=O)NCCC(C)C)N2Cc3ccccc3C2=O)cc(OC)c1OC (stereo not drawn) | -26.2% | 
5 | O=C(NC(=S)Nc1ccc(Cl)c(C(=O)O)c1)c1cncc(Br)c1 | 24.7% | 
6 | CC(=O)OCC(=O)C1CCC2C3CCC4=CC(=O)CC[C@@]4(C)C3CC[C@]12C (stereo partly drawn) | -25.1% | 
7 | COc1ccc(OC)c(C2C3=C(N=c4s/c(=C\c5cccc(O)c5)c(=O)n42)c2ccccc2CC3)c1 (stereo not drawn) |  | 25.9 µM (active)
8 | CCOCCCNC(=O)c1cc2c(=O)n3ccccc3nc2s1 | 4.13% | 
9 | COc1ccc(/C=N\NC(=O)c2sc(N)nc2C)cc1OC | -17.5% | 
10 | CCC(=O)N1CCc2cc(S(=O)(=O)NC(C(=O)N3CCc4ccccc4C3)C(C)C)ccc21 (stereo not drawn) | -0.707% | 
11 | O=C(Nc1ccc2c(c1)OCCO2)C1c2ccccc2OCC(=O)N1Cc1ccccn1 (stereo not drawn) | -7.48% | 
12 | COc1cccc(CNC(=O)c2nnn(CC(=O)Nc3cc(C)ccc3C)c2N)c1 | 7.96% | 
13 | Cc1nn(C)cc1S(=O)(=O)N1CCN(c2ccc(F)cc2)CC1 | 8.4% | 
14 | c1ccc(C2=Nc3cccc4cccc(c34)N2)cc1 |  | 11.6 µM (active)
15 | CCOc1ccc(CC(=O)NC2CCN(Cc3ccccc3)CC2)cc1 | -0.44% | 
16 | O=C(CCN1CCCCC1)N=Nc1c(O)[nH]c2ccccc12 |  | 23.1 µM (active)
17 | COc1ccccc1CCNC(=O)CN1C(=O)NC2(CCCC2)C1=O | -9.82% | 
18 | O=C(NCc1ccc(F)cc1)C(c1ccccc1)N(C(=O)c1csnn1)C1CC1 (stereo not drawn) | -5.76% | 
19 | COc1ccc(/C=C/CN2CCN(Cc3ccc(C)cc3)C(CCO)C2)cc1 (stereo not drawn) | -11.8% | 
20 | CC1CCCN(c2cc3c(cc2F)c(=O)c(S(=O)(=O)c2cccc(Cl)c2)cn3Cc2ccccc2)C1 (stereo not drawn) | -15% | 
21 | Cc1cccc(-c2cnc(C(O)c3cc(C)cc(C)c3)[nH]2)c1 (stereo not drawn) | -21.6% | 
22 | Cc1ccc(SCC(=O)Nc2ncc(C)s2)cc1 | -28.1% | 
23 | Cc1ccc(C(=O)Nc2ccc(OCc3cc(=O)n4c(C)csc4n3)cc2)cc1 | -16.5% | 
24 | Cc1ccc(Sc2ccc(NC(=O)c3ccc(F)cc3)cc2C#N)cc1 |  | 11.6 µM (active)
25 | CN(C)S(=O)(=O)c1cccc(NC(=O)COC(=O)/C=C/c2cccs2)c1 | -17.5% | 
26 | CC(C)COC(=O)c1ccc(NC(=O)C2C3C=CC(C3)C2C(=O)O)cc1 (stereo not drawn) | -23% | 
27 | CCOCC(=O)Nc1cc(OC)c(Cl)cc1OC | -4.91% | 

Row | SMILES | activity change, negative = growth inhibition | Potency
28 | CC(=O)Nc1cccc(-c2ccnc3c2CC(C)(C(=O)NCc2ccccc2)O3)c1 (stereo not drawn) |  | 0.92 µM (active)
29 | Nc1nonc1-c1nc2ccccc2n1Cc1ccc(F)cc1 |  | 20.6 µM (active)
30 | CCCOc1ccc(/C=N/NC(=O)C2CC2)c(OCCC)c1 | -19.6% | 
31 | O=C(O)CSc1nnc(-c2ccc3c(c2)OCO3)n1-c1ccccc1 | -10.5% | 
32 | O=C(NCc1ccc2c(c1)OCO2)c1c(-c2ccsc2)sc2ccccc12 |  | 14.6 µM (active)
33 | CC(C)Cc1nnc(N)s1 | -14.3% | 
34 | O=C(NCc1ccc(Cl)cc1)NCc1ccc(Cl)cc1 | -12% | 
35 | COc1cccc(-c2nc3nc(C)cc(C)n3c2NC2CCCCC2)c1 |  | 20.6 µM (active)
36 | Cc1nnc(SCC(=O)Nc2cccc(N)c2)n1-c1ccccc1 | -23.3% | 
37 | Cc1cc(C)cc(OCC(=O)Nc2ccc(S(=O)(=O)Nc3ccccn3)cc2)c1 | -19.5% | 
38 | CCn1cc(C(=O)NCC(=O)NC(C)(C)CO)c(=O)c2cc3c(cc21)OCO3 | -9.68% | 
39 | O=C(CCc1ccccc1)Nc1ccnn1C1CCN(Cc2ccc(OCCO)cc2)CC1 | 18.5% | 
40 | CCn1cc(C(=O)NCCO)c(=O)c2cc(F)c(N3CCN(C)CC3)cc21 | 2.98% | 
41 | COCCn1c(-c2ccc(OC)c(OC)c2)nc2ccccc21 | -26.5% | 
42 | COc1ccccc1C(=O)NC(CCSC)C(=O)NNC(=O)c1csc(N2CCOCC2)n1 (stereo not drawn) | -22% | 
43 | COc1ccccc1S(=O)(=O)c1c(C)cc(C)[nH]c1=O | 3.84% | 
44 | COc1cccc(NC(=O)N(Cc2cn(C)c3ccccc23)C2CCCCCC2)c1 |  | 5.8 µM (active)
45 | O=C(NCCc1ccc(Cl)cc1)c1cccc(N2CCCC2=O)c1 | -17.4% | 
46 | Cc1ccccc1N1C(=O)C2ON(c3ccccc3)C(c3ccncc3)C2C1=O (stereo not drawn) | -8.98% | 
47 | Nc1nc(NC(=O)/C=C/c2ccccc2)nn1-c1ccccc1 | -3.08% | 
48 | CC1CCN(C(=O)c2ccc(S(=O)(=O)Cc3cc(F)ccc3F)c([N+](=O)[O-])c2)CC1 |  | 16.4 µM (active)
49 | Cc1ccc(C(=O)Cn2cc([N+](=O)[O-])nc2C)cc1 | -14.6% | 
50 | CCOc1ccccc1C1CC(c2cccc(NS(C)(=O)=O)c2)=NN1C(=O)c1ccccc1 (stereo not drawn) | -12% | 
51 | Cc1nn(CC(=O)NC2CCCCC2)c(=O)c2cccn12 | 7.78% | 
52 | CCOC(=O)CSc1nc2c(c(=O)n(Cc3ccccc3Cl)c(=O)n2C)n1C | -3.48% | 
53 | COc1ccc(-c2cn3nc(N4CCC(C(=O)Nc5cccc(C)c5C)CC4)sc3n2)cc1 |  | 11.6 µM (active)
